KLF5 inhibitor = KLF5 expression inhibitors, primary screen, DLD-1 cells, luminescence. DLD-1 KLF5 promoter-luciferase reporter. inhibition, % at 5 µM. 0.23% of 290,000 active;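 active = inhibition above a per-plate limit of that plate's mean compound inhibition plus 3 SD, cut at about 60% in these data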;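 note: higher means less KLF5 promoter-driven luciferase light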
IEC-6 tox = cytotoxicity in IEC-6 intestinal epithelial cells, primary screen, cytotoxicity control for KLF5 inhibitor project, cell-based, luminescence | IEC-6 cytotoxicity, luminescence viability | inhibition, % at 5 µM | 0.78% of 290,000 active | AID 1825, 2009; in the data active = inhibition above about 22%
Ba/F3 V617F tox = reduced viability of JAK2V617F-dependent Ba/F3 cells, primary screen, JAK2V617F inhibitor project, cell-based, Ba/F3 EpoR-JAK2V617F, luminescence; ATP luminescence; inhibition, % at 5.6 µM; 1.1% of 220,000 active;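 active = inhibition above the campaign mean plus 3 SD over all tested compounds, cut at about 24% in these data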;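 note: cytokine-independent growth of Ba/F3 cells driven by EpoR plus mutant JAK2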
BaF3 tox = parental Ba/F3 cell viability inhibition, counter-screen for JAK2V617F inhibitor project, murine pro-B, CellTiter-Glo luminescence | CellTiter-Glo ATP luminescence | inhibition, % at 5.6 µM | 1.1% of 220,000 active;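 active = inhibition above a per-campaign cutoff, the mean inhibition of all tested compounds plus 3 SD, cut at about 27% in these data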
APP 5UTR inh = inhibitors of APP translation via 5'UTR reporter, primary screen, APP 5'UTR luciferase, SH-SY5Y cells. SH-SY5Y APP 5'UTR-luciferase reporter, luminescence. inhibition, % at 2 µM. 0.82% of 190,000 active. AID 1285, 2008;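 active = inhibition above a set limit, derived from the sample mean plus 3 SD, cut at about 45% in these data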
aSyn 5UTR inh = MLPCN primary screen, SNCA 5' untranslated region; alpha-synuclein 5'UTR reporter, inhibitor activity; inhibition, % (tested at 7.5 µM); 0.82% of 300,000 active; in the data active = inhibition above about 60%;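 note: H4 neuroglioblastoma cells stably carrying SNCA 5'UTR luciferase fusion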
Large screens that a line does not name were inactive. This is a sample that favours compounds with a hit; in the whole collection about 2.2% have one here.

Cc1ccccc1OCC(=O)NNC(=O)Nc1ccccc1	none
Cc1ccc(S(=O)OCC(=O)Nc2cc(Cl)ccc2N2CCOCC2)cc1 (configuration not stated)	none
CCCNC(=O)COC(=O)c1ccccc1C(=O)c1ccc(Cl)c([N+](=O)[O-])c1	none
Cc1ccc(O)c(/C=N/NC(=O)C2=NNC(c3ccccc3)(c3ccccc3)C2)c1	APP 5UTR inh 78 (no result: aSyn 5UTR inh)
COc1ccc(C(=O)N/N=C\c2coc3ccccc3c2=O)cc1	none (no result: APP 5UTR inh)
CCN(CC)S(=O)(=O)c1ccc(NN=C2CCN(C(C)C)CC2)c([N+](=O)[O-])c1	none (no result: APP 5UTR inh)
CCn1c(C)cc(/C=C2/NC(=O)N(c3ccccc3)C2=O)c1C	Ba/F3 V617F tox 40
COC(=O)c1ccccc1NC(=O)CN(C)Cc1ccccc1	none
N=c1ccn(Cc2ccc(Cl)cc2Cl)cc1	Ba/F3 V617F tox 89.8, BaF3 tox 70.6
CCCCC(=O)NC(c1ccco1)c1cc(Cl)c2cccnc2c1O (configuration not stated)	APP 5UTR inh 46
Cc1ccc(C(=O)C(C)Oc2cccc(NC(=O)c3ccco3)c2)cc1 (configuration not stated)	none
COc1ccc(CCNc2ncnc3c2oc2ccccc23)cc1OC	Ba/F3 V617F tox 51, BaF3 tox 62
COC(=O)c1c(NC(=O)COc2ccc(Cl)cc2)sc2c1CC(C)(C)NC2(C)C	aSyn 5UTR inh 82.9 (no result: Ba/F3 V617F tox, BaF3 tox, APP 5UTR inh)
COc1cccc(-n2cc(CN(C)Cc3nc(Cc4cccc(F)c4)no3)cn2)c1	none
COc1ccc(-c2csc3ncnc(N4CCN(c5ccc(OC)cc5)CC4)c23)cc1	none (no result: Ba/F3 V617F tox, BaF3 tox, APP 5UTR inh)
CCOC(=O)CNC(=O)Cn1cnc2c(nnn2-c2ccc(F)cc2)c1=O	BaF3 tox 95.8
Cc1ccc(-c2nnn(CC(=O)NC3CC4CCC3C4)n2)cc1 (configuration not stated)	none
O=C(Nc1nc2ccc(F)cc2s1)c1ccc(N2CCCC2=O)cc1	none (no result: KLF5 inhibitor, IEC-6 tox, Ba/F3 V617F tox, BaF3 tox, APP 5UTR inh)
O=C(COC(=O)c1ccccc1OCC(=O)Nc1ccc(Br)cc1)Nc1ccccc1	none
Fc1ccc2[nH]c3c(N4CCc5ccccc5C4)ncnc3c2c1	Ba/F3 V617F tox 44, BaF3 tox 55 (no result: APP 5UTR inh)
Cc1cccc(N=Nc2ccc(O)c3ncccc23)c1	APP 5UTR inh 72, aSyn 5UTR inh 73
COc1cc(/C=N/NS(=O)(=O)c2ccc(C)cc2)ccc1OCc1cccc(C(=O)O)c1	aSyn 5UTR inh 90
C(#Cc1ccc(C#CCN2CCCC2)cc1)CN1CCCC1	none
O=[N+]([O-])c1c(Nc2ccccn2)cc(Cl)c2nonc12	IEC-6 tox 63 (no result: APP 5UTR inh)
COc1cc(Cl)ccc1S(=O)(=O)n1nc(C)cc1C	BaF3 tox 93.2
C=CC[N+]1(CC#Cc2ccccc2)CCCC1	Ba/F3 V617F tox 46, BaF3 tox 56
CCOc1ccccc1/C=N/NC(=O)c1c(C)nc2ccc(Br)cn12	none (no result: Ba/F3 V617F tox, BaF3 tox, APP 5UTR inh)
Cc1n(Cc2ccccc2)c2ccccc2[n+]1Cc1ccccc1	none (no result: Ba/F3 V617F tox, BaF3 tox, APP 5UTR inh)
COc1ccccc1-c1c(C(F)(F)F)oc2c(CN(C)C)c(O)ccc2c1=O	none (no result: Ba/F3 V617F tox, BaF3 tox, APP 5UTR inh)
COc1ccc2cc(C#N)c(SCC(=O)N3CC(=O)Nc4ccccc43)nc2c1	none (no result: APP 5UTR inh)
Cc1cccc(C)c1NC(=S)N(CCCN1CCN(C)CC1)Cc1cccs1	none
CCOC(=O)N1CCN(C(=O)CCc2ccc(S(=O)(=O)NC(C)C)cc2)CC1	none (no result: Ba/F3 V617F tox, BaF3 tox, APP 5UTR inh)
CCC(CNc1cc(OC)cc2cccnc12)NC1CCCCC1 (configuration not stated)	Ba/F3 V617F tox 42.7, BaF3 tox 27.4 (no result: APP 5UTR inh)
CCN(C1CCCCC1)S(=O)(=O)c1ccc(S(=O)(=O)NCc2ccncc2)cc1	Ba/F3 V617F tox 45, BaF3 tox 55
COc1ccc(N(CC(=O)Nc2ccc(OC)cc2OC)S(=O)(=O)c2ccccc2)cc1	none
C=CCNC(=O)CSc1cc([N+](=O)[O-])cc(S(=O)(=O)Cc2ccccc2)c1	BaF3 tox 38
O=C(O)c1ccccc1C(=O)Nc1ccc(Oc2cccc3ccccc23)cc1	APP 5UTR inh 58.7, aSyn 5UTR inh 94.4
CC(=O)N(C)c1cccc([N+](=O)[O-])c1	APP 5UTR inh 87
CC1(C)CC(=O)c2c(nc(SCC(=O)Nc3nsc(-c4ccccc4)n3)c(C#N)c2-c2ccccc2)C1	aSyn 5UTR inh 74
COc1ccc(C2=CC(=O)C=CC2=O)cc1	APP 5UTR inh 47.9
O=C(O)CCCc1ccc2c(c1)CCc1ccccc1-2	aSyn 5UTR inh 108.5 (no result: KLF5 inhibitor, IEC-6 tox, Ba/F3 V617F tox, BaF3 tox, APP 5UTR inh)
Cc1ccc2c(c1)Oc1ccc(NC(=O)CCl)cc1C(=O)N2	Ba/F3 V617F tox 85, BaF3 tox 83, APP 5UTR inh 53
CC1(C)Cc2c(sc(NC(=O)COc3ccc(Cl)cc3Cl)c2C(N)=O)C(C)(C)N1	aSyn 5UTR inh 62.1 (no result: Ba/F3 V617F tox, BaF3 tox, APP 5UTR inh)
Cc1ccccc1NC(=O)Cc1nc(COC(=O)/C=C/c2ccccc2)cs1	none (no result: KLF5 inhibitor, IEC-6 tox, Ba/F3 V617F tox, BaF3 tox, APP 5UTR inh)
CCS(=O)(=O)Nc1cc(C(=O)O)ccc1C	none
Oc1ccc(-c2csc(NCc3ccco3)n2)cc1	none
COc1cccc(CNCc2ccc(OC)cc2OC)c1	none (no result: Ba/F3 V617F tox, BaF3 tox, APP 5UTR inh)
O=C(Nc1ccncc1)C1COc2ccccc2O1 (configuration not stated)	none
Brc1ccc(C2C3=C(Nc4ncnn42)c2ccccc2OC3c2ccncc2)cc1 (configuration not stated)	aSyn 5UTR inh 70.5
N#CC1=C(N)OC2=C(CCc3ccccc32)C1c1ccccc1 (configuration not stated)	APP 5UTR inh 96, aSyn 5UTR inh 70
Cc1ccc(NS(=O)(=O)c2ccc(C(=O)N3CCN(c4ncccn4)CC3)cc2)cc1	BaF3 tox 28
Cc1[nH]c(=O)[nH]c(=O)c1/C=N/NC(=O)CCNC(=O)OC(C)(C)C	none (no result: APP 5UTR inh)
CN1/C(=C\C(=O)Nc2cccnc2)c2ccccc2CC1(C)C	BaF3 tox 36
CCn1c(/C=C/Nc2ccccc2)[n+](CC)c2ccc(Cl)cc21	none
COCc1c(C(C)C)nc(C(C)C)c(/C=C/[C@@H](O)C[C@@H](O)CC(=O)O)c1-c1ccc(F)cc1	aSyn 5UTR inh 115 (no result: KLF5 inhibitor, IEC-6 tox, Ba/F3 V617F tox, BaF3 tox, APP 5UTR inh)
O=C(CCc1ccccc1)OCCN1CCOCC1	none
O=C(/C=C\c1ccco1)Nc1cc([N+](=O)[O-])ccc1F	Ba/F3 V617F tox 73, BaF3 tox 43, APP 5UTR inh 94, aSyn 5UTR inh 97
Cc1onc(C(=O)Nc2cccnc2Cl)c1[N+](=O)[O-]	none
CCOc1ccc(Nc2ccc(C(=O)O)cc2[N+](=O)[O-])cc1	none (no result: Ba/F3 V617F tox, BaF3 tox, APP 5UTR inh)

Compound activity as filed in PubChem.
